Test results reported in the supplement of paper PMC10646978.
± gives the standard deviation.

Key:
Settings in all cases: modulator concentration 10 µM
[1] = test system: RAW-Dual (murine macrophage reporter line); assay: NF-kB reporter (SEAP) activity fold change vs agonist alone; higher = enhanced NF-kB activity
How it was run: (§1)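 Overnight stimulation with a PRR agonist followed pre-incubation for 1 hour at 37 °C with compound at 10 μM final. This was done in RAW-Dual murine macrophage reporter cells seeded at 50 000 per well in 384-well plates. NF-κB (SEAP, QUANTI-Blue absorbance at 620 nm) and IRF (Lucia luciferase, QUANTI-Luc luminescence) were read from the supernatant. Each reporter's fold change relative to the mean agonist-only control on the same plate was averaged over replicate plates.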

[2] = test system: RAW-Dual (murine macrophage reporter line); assay: IRF reporter (Lucia luciferase) activity fold change vs agonist alone; higher = enhanced IRF activity
How it was run: as §1

[3] = test system: RAW-Dual (murine macrophage reporter line); assay: viability score (confluency relative to resting cells, overnight) (fraction); higher = more viable, active = viable (0.7 or more)
How it was run: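 In 384-well plates, RAW-Dual macrophages received compound at a final 10 μM overnight. Two confluency masks were then made with IncuCyte software from IncuCyte images of all imaged wells. The viability score is defined as confluency relative to resting cells. Passing the cutoff required both masks to lie above 70% of resting cells.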

[4] = agonist: CpG ODN 1826 0.5 ug/mL

Row | SMILES | NF-kB reporter [1, 4] | NF-kB reporter ([1]; agonist: LPS 0.1 ug/mL) | NF-kB reporter ([1]; agonist: MPLA […]) | IRF reporter ([2]; agonist: 3'3'-cGAMP 10 ug/mL) | IRF reporter ([2]; agonist: LPS 0.1 ug/mL) | IRF reporter ([2]; agonist: MPLA […]) | viability score [3]
1 | O=[N+]([O-])c1ccc(NCCc2ccccc2)c2ncccc12 | 0.971 ± 0.17 | 1.04 ± 0.086 | 1.6 ± 0.64 | 0.926 ± 0.032 | 1.25 ± 0.21 | 1.31 ± 0.2 | 0.997 (active)
2 | CN1CC(CNC(=O)OCc2ccccc2)CC2c3cccc4c3c(cn4C)CC21 (stereo unspecified) | 1.02 ± 0.065 | 0.966 ± 0.11 | 0.963 ± 0.08 | 0.986 ± 0.034 | 1.43 ± 0.14 | 1.2 ± 0.18 | 0.997 (active)
3 | COc1ccc(CN2CCNCC2)c(OC)c1OC.Cl.Cl | 1.26 ± 0.18 | 1.06 ± 0.16 | 1.45 ± 0.53 | 0.921 ± 0.042 | 1.29 ± 0.28 | 1.27 ± 0.13 | 0.989 (active)
4 | NC(=O)CN1CC(O)CC1=O (stereo unspecified) | 1.04 ± 0.079 | 1.04 ± 0.051 | 1 ± 0.03 | 0.961 ± 0.081 | 1.02 ± 0.082 | 0.954 ± 0.097 | 0.996 (active)
5 | CCCC(=O)c1ccc(N2CCNCC2)c(F)c1 | 0.404 ± 0.023 | 1.12 ± 0.069 | 0.961 ± 0.082 | 0.861 ± 0.043 | 1.4 ± 0.14 | 1.66 ± 0.18 | 0.951 (active)
6 | COc1ccc(C(CN(C)C)C2(O)CCCCC2)cc1 (stereo unspecified) [Prestw-1170] | 0.741 ± 0.12 | 1.17 ± 0.14 | 0.956 ± 0.074 | 0.916 ± 0.031 | 1.11 ± 0.22 | 1.37 ± 0.23 | 0.981 (active)
7 | N=C(N)NOCCC(N)C(=O)O (stereo unspecified) | 1.02 ± 0.076 | 1 ± 0.058 | 1.02 ± 0.03 | 0.979 ± 0.057 | 0.938 ± 0.12 | 0.931 ± 0.13 | 0.998 (active)
8 | CC(C)c1c(CN(C)C(C)Cc2ccccc2)n(C)n(-c2ccccc2)c1=O (stereo unspecified) [Prestw-703] | 1.35 ± 0.082 | 1 ± 0.17 | 1.05 ± 0.067 | 0.792 ± 0.03 | 1.02 ± 0.073 | 0.995 ± 0.14 | 0.998 (active)
9 | CCN(CC)CCNC(=O)C(O)(c1ccccc1)c1ccccc1 | 0.873 ± 0.071 | 0.937 ± 0.066 | 0.964 ± 0.038 | 0.968 ± 0.076 | 0.991 ± 0.17 | 0.923 ± 0.23 | 0.998 (active)
10 | CC12CC1(C)C(=O)N(c1cc(Cl)cc(Cl)c1)C2=O (stereo unspecified) | 1.06 ± 0.092 | 1.1 ± 0.097 | 0.96 ± 0.045 | 0.942 ± 0.085 | 1.11 ± 0.081 | 1.18 ± 0.17 | 1 (active)
11 | O=C1NC(=O)C(=CNc2ccccc2C(F)(F)F)C(=O)N1 | 1.13 ± 0.11 | 0.946 ± 0.11 | 1.04 ± 0.1 | 1.02 ± 0.034 | 1.21 ± 0.24 | 1.2 ± 0.2 | 1.02 (active)
12 | C=C(C)C1Cc2c(ccc3c2OC2COc4cc(OC)c(OC)cc4C2C3=O)O1 (stereo unspecified) | 1.6 ± 0.13 | 1.02 ± 0.1 | 1.75 ± 0.18 | 0.515 ± 0.028 | 1.64 ± 0.27 | 2.07 ± 0.4 | 0.924 (active)
13 | O=C1NC(=O)C(=Cc2cc(Br)ccc2OCc2ccc(Cl)cc2Cl)C(=O)N1 | 0.887 ± 0.05 | 0.945 ± 0.071 | 0.794 ± 0.058 | 0.949 ± 0.033 | 0.751 ± 0.11 | 0.822 ± 0.16 | 0.991 (active)
14 | CC(C(O)c1ccccc1)N(C)C (stereo unspecified) | 0.96 ± 0.084 | 0.883 ± 0.065 | 0.955 ± 0.091 | 0.995 ± 0.031 | 1.26 ± 0.12 | 1.3 ± 0.19 | 1 (active)
15 | CN1C(=O)NC(=O)C(=Cc2cc(Br)cc(Cl)c2O)C1=O | 0.19 ± 0.019 | 0.505 ± 0.026 | 1.32 ± 0.63 | 0.537 ± 0.042 | 1.11 ± 0.078 | 0.942 ± 0.079 | 1.01 (active)
16 | COc1cc2c(c(OC)c1OC)-c1ccc(OC)c(=O)cc1[C@@H](NC(C)=O)CC2 | 2.45 ± 0.12 | 1.8 ± 0.14 | 2.47 ± 0.11 | 0.0843 ± 0.011 | 1.5 ± 0.13 | 1.91 ± 0.42 | 0.687 (inactive)
17 | CC(NC(C)(C)C)C(=O)c1cccc(Cl)c1.Cl (stereo unspecified) | 0.906 ± 0.1 | 1.09 ± 0.11 | 0.99 ± 0.048 | 0.986 ± 0.065 | 0.955 ± 0.1 | 0.904 ± 0.14 | 0.998 (active)
18 | CN1C(=O)C(=Cc2nc3ccccc3c(=O)n2-c2ccccc2)c2ccccc21 | 1.01 ± 0.088 | 0.867 ± 0.097 | 1.65 ± 0.63 | 1.08 ± 0.052 | 1.32 ± 0.23 | 1.29 ± 0.24 | 1.05 (active)
19 | COc1cc(C2c3cc4c(c(O)c3CC3COC(=O)C32)OCO4)cc(OC)c1OC (stereo unspecified) | 2.38 ± 0.14 | 1.31 ± 0.086 | 2.08 ± 0.14 | 0.0984 ± 0.0043 | 1.75 ± 0.2 | 1.92 ± 0.17 | 0.735 (active)
20 | COc1cc(CNCCc2c[nH]c3ccccc23)cc(OC)c1O | 0.642 ± 0.052 | 0.811 ± 0.12 | 1.04 ± 0.096 | 0.93 ± 0.043 | 1.44 ± 0.11 | 1.56 ± 0.15 | 1 (active)
21 | COc1cc2c(cc1O)CC1c3c(cc(O)c(OC)c3-2)CCN1C (stereo unspecified) | 0.916 ± 0.23 | 0.96 ± 0.078 | 0.924 ± 0.092 | 0.881 ± 0.03 | 1.17 ± 0.16 | 1.12 ± 0.11 | 0.999 (active)
22 | COc1ccc2c3c([nH]c2c1)C(C)=NCC3 | 0.359 ± 0.089 | 0.917 ± 0.046 | 0.852 ± 0.054 | 0.778 ± 0.038 | 0.771 ± 0.17 | 0.793 ± 0.15 | 1 (active)
23 | COC(=O)c1ccc(N2C(=O)NC(=O)C(=Cc3ccc(OCc4ccccc4F)cc3)C2=O)cc1 | 1.06 ± 0.11 | 1.04 ± 0.057 | 0.88 ± 0.056 | 0.942 ± 0.043 | 1.25 ± 0.24 | 1.08 ± 0.25 | 1 (active)
24 | COc1cc2c(cc1OC)C1CC(=O)C(CC(C)C)CN1CC2 (stereo unspecified) | 1.09 ± 0.093 | 1.04 ± 0.076 | 0.986 ± 0.045 | 0.983 ± 0.065 | 0.933 ± 0.047 | 0.904 ± 0.073 | 0.992 (active)
25 | COCCN1C(=O)CN(C2CCN(CC(=O)N3CC(C)OC(C)C3)CC2)C1=O (stereo unspecified) | 0.903 ± 0.056 | 0.889 ± 0.11 | 0.997 ± 0.073 | 0.95 ± 0.13 | 0.979 ± 0.13 | 1.03 ± 0.29 | 0.977 (active)
26 | O=C1NC(=O)C(C(CC(=O)c2ccccc2)c2ccccc2)C(=O)N1 (stereo unspecified) | 1.04 ± 0.093 | 0.984 ± 0.076 | 0.93 ± 0.035 | 0.942 ± 0.12 | 1.02 ± 0.045 | 0.931 ± 0.14 | 1 (active)
27 | CC[C@@]1(O)C(=O)OCc2c1cc1n(c2=O)Cc2cc3ccccc3nc2-1 [Prestw-200] | 1.33 ± 0.23 | 1.75 ± 0.17 | 2.95 ± 0.72 | 3.06 ± 0.081 | 2.05 ± 0.42 | 2.66 ± 0.37 | 0.768 (active)
28 | Cc1ccccc1N1C(=O)C(=Cc2ccc(-c3ccc(C(=O)O)c(Cl)c3)o2)C(=O)NC1=S | 0.617 ± 0.049 | 1.05 ± 0.067 | 0.9 ± 0.066 | 0.692 ± 0.017 | 1.24 ± 0.24 | 0.964 ± 0.2 | 1.01 (active)
